# Data from PubChem BioAssay AID743291 (Broad Institute, 2014).
# Entries with a potency or affinity are not part of this list. A number with no mark means an inactive call.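 The calls were made as follows: active = signal drop with fitted half-maximal dose at most twice the top valid dose, active in every repeat; inconclusive = repeats disagree, or flat partial inhibition, or poor fit; inactive = inactive in every repeat, including opposite effects.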
# Molecular target: Caspase-3 (Homo sapiens) (UniProt P42574)
# Sequence (P42574 whole entry, looked up): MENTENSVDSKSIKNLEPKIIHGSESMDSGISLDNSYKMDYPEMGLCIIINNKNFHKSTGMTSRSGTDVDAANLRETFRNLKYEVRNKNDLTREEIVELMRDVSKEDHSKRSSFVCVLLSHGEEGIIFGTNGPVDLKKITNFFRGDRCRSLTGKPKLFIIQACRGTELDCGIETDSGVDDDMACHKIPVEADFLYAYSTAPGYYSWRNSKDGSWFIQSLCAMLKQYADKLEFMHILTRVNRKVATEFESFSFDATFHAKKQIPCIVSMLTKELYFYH
# Test: caspase-3 enzyme inhibitors, selectivity check, dose response, selectivity assay for caspase-6 allosteric inhibitor project, biochemical, fluorescence, cherry-picked samples (AID 743291)
# Settings: Recombinant caspase-3, Z-DEVD-R110 cleavage fluorescence; series mostly up to 35 µM; activity change, negative = inhibition: at the top concentration
row,Compound,"activity change, negative = inhibition"
1,O=C1CN(C(=O)COC(=O)c2ccc([N+](=O)[O-])s2)c2ccccc2N1,3.76%
2,CCCCNC(=O)c1nc(C2CCNCC2)oc1-c1cccc(C(F)(F)F)c1,6.13%
3,Cc1c(NC(=O)C(C)OC(=O)c2ccc([N+](=O)[O-])s2)c(=O)n(-c2ccccc2)n1C (stereo not drawn),-0.097%
4,O=C(COC(=O)c1ccc([N+](=O)[O-])s1)Nc1ccc(F)cc1,-0.773%
5,COc1ccc([N+](=O)[O-])cc1NC(=O)CCS(=O)(=O)c1ccc(Br)cc1,5.2%
6,Cc1ccc(NC(=O)CN(C)C(=O)c2cccc(-n3cccc3)c2)cc1,2.64%
7,Nc1c(O)cccc1C(=O)O,9.43%
8,O=C(COC(=O)c1ccc([N+](=O)[O-])s1)Nc1cccc(S(=O)(=O)NC2=NCCCCC2)c1,3.37%
9,CC(C)(C)c1ccc(NC(=O)COC(=O)c2ccc([N+](=O)[O-])s2)cc1,-9.48%
10,Nc1ccc(Nc2ccccc2)c(S(=O)(=O)O)c1,1.55%
11,O=P(c1ccccc1)(c1ccccc1)c1cc(S(=O)(=O)O)ccc1O,0.416%
12,O=C(O)CCc1ccc(-c2ccc(Br)cc2)n1CC(=O)O,3.3%
13,COc1ccc(C(=O)OCC(=O)Nc2ncc([N+](=O)[O-])s2)cc1OC,-5.7%
14,COc1cc(NCCCCC(C)N)c2nccc(C)c2c1 (stereo not drawn),3.62%
15,Cc1cccc(NC(=O)CNC(=O)c2cccc(-n3cccc3)c2)c1C,-9.13%
16,CCCCN(C(=O)c1cccc(-n2cccc2)c1)c1c(N)n(Cc2ccccc2)c(=O)[nH]c1=O,0.487%
17,COc1ccccc1NC(=O)COC(=O)c1ccc([N+](=O)[O-])s1,-44.9%
18,O=C(c1cccc(-n2cccc2)c1)N1CCN(S(=O)(=O)c2ccccc2)CC1,-1.52%
19,O=C(O)C1Nc2c(Cl)cc(Cl)c(Cl)c2C2C=CCC12 (stereo not drawn),6.61%

row,Compound,"activity change, negative = inhibition"
1,O=C(COC(=O)c1ccc([N+](=O)[O-])s1)Nc1ccccc1,5.67%
2,O=C(Nc1ccc(S(=O)(=O)Nc2cnc3ccccc3n2)cc1)c1ccc(Cl)c([N+](=O)[O-])c1,2.61%
3,O=C(C[C@@H]1C[C@H]2c3cc(NC(=O)NC4CCCCC4)ccc3O[C@H]2[C@H](CO)O1)NCc1ccccn1,7.7%
4,Cc1cc(C=O)c(C)n1-c1cc(C(=O)O)cc(C(=O)O)c1,-0.391%
5,Oc1cc2c(cc1O)[C@H]1c3ccc(O)c(O)c3OC[C@@]1(O)C2,-5.9%
6,O=C(O)CC(CCc1ccccc1)OC1OC(CO)C(O)C(O)C1O (stereo not drawn),0.587%
7,COc1ccc(S(=O)(=O)Nc2cc(Sc3ncn[nH]3)c(O)c3ccccc23)cc1,0.674%
8,COCCN(C(=O)COC(=O)c1cc2c(s1)CCC2)c1c(N)n(Cc2ccccc2)c(=O)[nH]c1=O,-1.05%
9,Nc1cc2c(cc1Br)[nH]c(=O)c1ccccc12,-47%
10,COc1cc(NC(C)CCCNC(C)C)c2ncccc2c1OC (stereo not drawn),-15.3%
11,CCCCN(C(=O)c1cccc(-n2cccc2)c1)c1c(N)n(CCC)c(=O)[nH]c1=O,-0.777%
12,CNS(=O)(=O)c1cccc(C(=O)OCC(=O)N2c3ccccc3NC(=O)C2(C)C)c1,-1.94%
13,Cc1ccc(C)c(NC(=O)CN(C)C(=O)c2cccc(-n3cccc3)c2)c1,-1.83%
14,COc1cc(C)c2c(c1C=O)Oc1c(c(C)c(O)c3c1C(O)OC3=O)OC2=O (stereo not drawn),4.05%
15,Cc1oc2c(cc(NS(=O)(=O)c3ccc(C(C)C)cc3)c3ccccc32)c1C(=O)O,1.41%
16,CCCSC1=N/C(=C\c2ccc([N+](=O)[O-])o2)C(=O)S1,-7.75%
17,O=c1ccc2c(-c3ccccc3S(=O)(=O)O)c3ccc(O)c(O)c3oc-2c1O,-15.3%
18,COc1cc(-c2ccc(Nc3ccccc3C(=O)O)c(OC)c2)ccc1Nc1ccccc1C(=O)O,-0.885%
19,Cc1[nH]nc(S(=O)CC(=O)O)c1[N+](=O)[O-] (stereo not drawn),-3.2%
